Bioassay records from PubChem.
SARS PLP yeast: qHTS of Yeast-based Assay for SARS-CoV PLP. Potency, µM (highest dose often 32.9 µM), actives largely listed as activators. S. cerevisiae expressing SARS-CoV PLpro, growth rescue. AID 485353, 2010. 0.19% of 330,000 active; further: nearly all actives have a fitted effect of over 55% in size
Pf growth 48h: Primary qHTS for delayed death inhibitors of the malarial parasite plastid, 48 hour incubation | P. falciparum luciferase growth in erythrocytes, 48 h | Potency, µM (highest dose often 28.7 µM), most hits filed as inhibitors | 5.9% of 310,000 active; active means well fitted inhibition curve with a large enough effect; inconclusive means small, poorly fitted or top-dose-only effect, or another doubt; inactive means no such curve, though single readings can be large or run the other way
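First compound was added to culture medium, then infected red cells at 0.1% parasitemia and 2% hematocrit (final). After incubation at 37 C under 5% CO2, luciferase detection reagent was dispensed and light output recorded.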
RE007 growth inh: qHTS Assay for Inhibitors of the HIV-1 protein Vpr; Potency, µM (highest dose often 92.2 µM), actives largely listed as inhibitors; 0.21% of 360,000 active; S. pombe RE007 Vpr strain, BacTiter-Glo ATP luminescence, 24 h; active means well fitted falling curve with a large enough effect; inconclusive means small, poorly fitted or top-dose-only effect; inactive means no such curve, though single readings can be large or run the other way; further: nearly all actives have a fitted effect of over 50% in size
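Fission yeast RE007 carrying one integrated HIV-1 vpr copy, seeded at OD 0.01 in PMG+AL medium with 23 nL pinned compound. Grown 24 h at 30 degrees; viability read by BacTiter-Glo luminescence after 5 min.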
Pf growth 96h: Primary qHTS for delayed death inhibitors of the malarial parasite plastid, 96 hour incubation; AID 504834, 2011; Potency, µM (top dose mostly 28.7 µM), actives largely listed as inhibitors; P. falciparum luciferase reporter growth, 96 h; 6.9% of 320,000 active; active means well fitted inhibition curve with a large enough effect; inconclusive means small, poorly fitted or top-dose-only effect, or another doubt; inactive means no such curve, though single readings can be large or run the other way
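P. falciparum expressing integrated firefly luciferase grown in erythrocytes (2% hematocrit, 0.05% parasitemia final) with compounds for 96 hours at 37 C, 5% CO2. Growth inhibition read as loss of luminescence after adding luciferase detection reagent.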
NS1 inh: qHTS Assay for Inhibitors of Influenza NS1 Protein Function; Potency, µM (top dose mostly 46.1 µM); 0.4% of 270,000 active; AID 2326, 2010; further: actives are rising curves; nearly all actives have a fitted effect of over 50% in size
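Recovery from NS1-induced slow growth read by OD600 in budding yeast switched to galactose assay medium (pH 6.0, -URA) at 1:100 dilution. Compound 23 nl per well; the matching strain lacking NS1 serves as control.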
Hits are given with their value; – = inactive; ? = inconclusive; · = no result shown; [ ] = another dose, or the depositor's remark. A selection: hits, their analogues and other compounds. The true share with any hit is near 9.5%. Unless noted, the call rests on the fitted dose curve.

SMILES | SARS PLP yeast | Pf growth 48h | RE007 growth inh | Pf growth 96h | NS1 inh
Cc1cc(Cl)cc(C)c1OCCNCc1ccccc1 | – | – | – | ? | –
O=C(NC(=S)Nc1ccc(NC(=O)c2ccccc2)cc1)c1ccc(F)cc1 | – | 6.6µM | – | 6.6µM | –
CCN1CCN(S(=O)(=O)c2ccc(OC)c(NC(=O)c3ccccc3F)c2)CC1 | – | – | – | 7.4µM | ·
CNC(=O)c1ccc(=O)n(Cc2cccc(C(F)(F)F)c2)c1 | – | 2.94µM | – | – | –
CN1CCN(c2nc3c(c(=O)[nH]c(=O)n3C)n2Cc2ccccc2)CC1 | – | – | – | 0.586µM | –
COc1ccc(N2CCN(c3ccc(NC(=O)NN)cc3)CC2)cc1 | – | – | – | 12µM | –
CCn1c(SCC(=O)N2CCCCCC2)nc2c(c1=O)SCC2 | – | – | – | 5.9µM | –
Cc1ccc(S(=O)(=O)N2CCN(C(=O)COC(=O)C3(C)CC3(Cl)Cl)CC2)c(C)c1 (stereo not drawn) | – | 10µM | – | ? | ·
CC1(C)Cc2c(C#N)c(N3CCN(C(=O)c4ccccc4Cl)CC3)nc(-c3ccco3)c2CS1 | – | ? | – | 1.65µM | –
Cc1ccc(N2CCN(S(=O)(=O)c3ccc(Cl)s3)CC2C)cc1 (stereo not drawn) | – | ? | – | ? | –
CCOCCCNC(=S)Nc1ccc2nc(N3CCOCC3)cc(C)c2c1 | – | – | – | 15µM | –
COc1ccccc1CNC(=S)Nc1ccc2nc(N3CCN(C)CC3)cc(C)c2c1 | – | 6.6µM | – | – | ·
Cc1cc(C(=O)CN2C(=O)NC3(CCCC3)C2=O)c(C)n1-c1ccc2c(c1)OCO2 | – | – | – | ? | –
COc1cc2c(cc1OC)C(C)N(CC(=O)Nc1ccc(S(=O)(=O)N3CCCC3)cc1)CC2 (stereo not drawn) | – | 11.7µM | – | ? | –
CC(C)c1ccc(NC(=S)NNC(=O)c2cccnc2)cc1 | – | – | – | – | –
O=C(Nc1ccccc1C(=O)NC(Cc1ccccc1)C(=O)O)c1ccccc1 (stereo not drawn) | – | ? | – | ? | –
CCN(Cc1nc2ccccc2c(=O)[nH]1)C(=O)c1cccc(S(=O)(=O)N2CCc3ccccc32)c1 | – | 10µM | – | ? | ·
COc1cc2c(cc1OC)/C(=C/C(=O)c1ccc(OC)c([N+](=O)[O-])c1)NCC2 | – | – | – | ? | –
CC(C)C(=O)N1CCN(c2ccccc2NC(=O)c2ccco2)CC1 | – | 4.7µM | – | – | –
Cc1ccc(Cn2ccc(NC(=O)CCSc3nc(-c4ccco4)cc(C(F)(F)F)n3)n2)cc1 | – | 10µM | – | · | –
COc1c(F)c(F)c(C(=O)Nc2c(C)cc(Br)cc2C)c(F)c1F | – | ? | – | – | –
Nc1nc(-c2cccnc2)cc(-c2cc(-c3cccnc3)nc(N)n2)n1 | · | · | · | · | –
CCCn1c(NC(=O)CSCC(=O)Nc2cc(C)on2)nc2ccccc21 | – | ? | – | ? | ·
Oc1ccc(Br)cc1/C=N/NC(=S)NCCc1ccccc1 | – | 4.7µM | ? | 2.3µM | –
O=C(NNS(=O)(=O)c1ccc(F)cc1)c1ccc(O)cc1 | – | – | – | 10.4µM | –
SMILES | SARS PLP yeast | Pf growth 48h | RE007 growth inh | Pf growth 96h | NS1 inh
COc1ccccc1C(=O)NC(=O)COC(=O)CNC(=O)c1ccc(Cl)c([N+](=O)[O-])c1 | – | – | – | – | ·
O=C1C(NS(=O)(=O)c2ccc(Br)cc2)=C(N2CCCCC2)C(=O)c2ccccc21 | – | 12µM | – | 9.3µM | –
Cc1cc2nc(C3CCN(CC4COc5ccccc5O4)CC3)[nH]c2cc1C (stereo not drawn) | – | 13.1µM | – | – | –
CC1(Cn2ccnn2)[C@H](C(=O)O)N2C(=O)C[C@H]2S1(=O)=O (stereo partly drawn) | · | – | · | – | ·
Nc1cc2c3c(cccc3c1)C(=O)N(CCN1CCCC1)C2=O | – | 12µM | – | 5.9µM | –
COc1ccc2nc(NC(=O)c3cccc(-c4cc5ccccc5oc4=O)c3)sc2c1 | – | ? | – | 4.7µM | –
O=S(=O)(Cc1ccccc1)Nc1ccc(S(=O)(=O)N2CCCC2)cc1 | – | 2.3µM | – | – | ?
O=C1CC(c2ccc(F)cc2)Sc2nc(C34CC5CC(CC(C5)C3)C4)nn21 (stereo not drawn) | – | – | – | – | –
CCOC(=O)c1c(NC(=O)c2nn(CC)cc2Br)c(C#N)nn1-c1ccccc1 | – | 13µM | – | – | –
COc1cc2c(cc1OC)C(c1ccccc1)N(C(=O)c1ccco1)CC2 (stereo not drawn) | – | · | – | – | –
S=C(Nc1ccc(Cl)cc1)N(CCCN1CCOCC1)Cc1cccs1 | – | – | – | ? | –
Cc1ccc(S(=O)(=O)N(C)C)cc1NC(=O)Nc1ccccc1 | – | 4.1µM | – | – | –
O=c1cc(-c2ccccc2Cl)oc2cc(O)cc(O)c12 | – | – | – | – | –
C#CCOCCOCCOCCNc1nc(N2CCOCC2)nc(N2CCN(C(=O)[C@H](CCCCN)n3cc(CN)nn3)CC2)n1 | – | · | – | · | ·
COc1cccc(CNc2ccc([N+](=O)[O-])cc2C)c1 | – | ? | – | – | –
O=C(O)[C@@H](O)c1ccccc1 | – | · | –[18.4 µM] | · | –
CCCCC(=O)NC(c1ccccc1OC)c1ccc2cccnc2c1O (stereo not drawn) | ? | 1.9µM | – | 2.1µM | –
CCOc1cc(/C=N/NC(=O)C(O)(c2ccccc2)c2ccccc2)ccc1OC(=O)c1ccco1 | · | · | – | · | ·
OC(COCc1ccccc1)COCc1ccccc1 | · | · | – | · | ·
CC(=O)Nc1cccc(C(=O)N/N=C/c2c[nH]c3ccccc23)c1 | – | – | – | 2.3µM | –
S=C(NCCN1CCOCC1)Nc1ccccc1Cl | – | – | – | – | –
CC(C)c1cc(NCC2CCCO2)n2c(nc3ccccc32)c1C#N (stereo not drawn) | – | 6.57µM | – | · | –
CCOC(=O)C1=NN(c2ccc(Cl)cc2)C(c2ccccc2)CC1=O (stereo not drawn) | – | 9.28µM | – | ? | –
O=C(COc1cccc(Cl)c1)Nc1ccc(N2CCOCC2)cc1 | – | · | – | – | –
CC(=O)N[C@@H]1C(O)OC(CO)C(O)C1O (stereo partly drawn) | · | – | · | – | ·
c1ccc(OCCSc2ncnc3nc[nH]c23)cc1 | · | · | – | · | ·
CSCCC(NC(=O)c1ccccc1)C(=O)N1CCN(C(c2ccccc2)c2ccccc2)CC1 (stereo not drawn) | – | ? | – | 1.9µM | –
C[C@H](CO)N1C[C@H](C)[C@@H](CN(C)C(=O)C2CCOCC2)Oc2ncc(Br)cc2C1=O | · | · | – | · | ·
Cc1cccc(OCC(=O)NNC(=O)CCc2ccccc2)c1 | – | – | – | – | –
